PubChem BioAssay (Tox21)
Results filed as inconclusive are left out. A call without a number means that no potency is given here. Values without a mark were called inactive. Activity calls are given as the source filed them. Unless noted, the call rests on the fitted dose curve.

Columns and labels:
[1] = molecular target: Nuclear receptor subfamily 1 group I member 3 (Homo sapiens) (UniProt Q14994); experiment: qHTS assay to identify small molecule agonists of the constitutive androstane receptor (CAR) signaling pathway (AID 1224839; active means well fitted curve in the direction sought with a large enough effect in the repeat runs; an effect the other way counts as inactive or inconclusive;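 further: HepG2 cells stably carrying human CAR and a CYP2B6 luciferase reporter; series mostly up to about 92 µM; nearly all actives have a fitted effect of over 15% in size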)
How it was run: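 HepG2 cells stably expressing hCAR and a CYP2B6-2.2kb luciferase reporter were treated with compounds at 15 concentrations plus 0.75 uM PK11195 (final) for 24 h at 37 C; luminescence was read after ONE-Glo addition.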

[2] = qHTS assay to identify small molecule antagonists of the estrogen related receptor signaling pathway with the pleiotropic PPARgamma coactivator (PGC) from Tox21 10K library - cell viability counter screen (AID 1224840; active means well fitted cell-killing curve with a large enough effect in the repeat runs, not every such curve was filed as active; further: nearly all actives have a fitted effect of over 40% in size)
How it was run: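 Cell viability is measured by CellTiter-Fluor fluorescence in PGC/ERR cells that receive compounds after a 6-hour attachment period and are then incubated 17.5 hours at 37 C.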

[3] = qHTS assay to identify small molecule agonists of H2AX (AID 1224845; active means well fitted activation curve with a large enough effect in the signal ratio in the repeat runs, not every such curve was filed as active; the % refers to the signal ratio)
How it was run: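 Wild-type CHO-K1 cells, plated overnight, exposed 3hr at 37C to 15 concentrations (0.76% DMSO final). Lysed, then HTRF anti-pH2AX (S139) cryptate and anti-H2AX-d2 antibodies, 24 hr room temperature; 665/620 nm emission read.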

[4] = qHTS assay to identify small molecule agonists of the hypoxia (HIF-1) signaling pathway (AID 1224846; active means well fitted activation curve with a large enough effect in the signal ratio in the repeat runs, not every such curve was filed as active; the % refers to the signal ratio)
How it was run: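 Agonist mode reporter screen. ME-180 cells stably expressing bla under HRE control received test compounds in DMSO for 17 hrs (37C, 5% CO2), and beta-lactamase activity was then detected with the CCF4-AM FRET substrate.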

[5] = qHTS assay to identify small molecule agonists of H2AX - cell viability counter screen (AID 1224847); further: top concentration of the series differs between compounds; nearly all actives have a fitted effect of over 30% in size
How it was run: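 Wild-type CHO-K1 cells (10% FBS medium) were plated overnight at 37C, exposed to compounds at 15 concentrations for 3 hr at 37C (0.76% DMSO final), and viability was read as CellTiter-Glo luminescence after 30 min at room temperature.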

[6] = qHTS assay to identify small molecule antagonists of the estrogen related receptor signaling pathway with the pleiotropic PPARgamma coactivator (PGC) from Tox21 10K library (AID 1224841; call rule not given here; further: actives are mostly falling curves and most rising ones were filed inactive; nearly all actives have a fitted effect of over 50% in size; further: potency means the concentration at half of the fitted maximal effect)
How it was run: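 Cells stably carrying the PGC/ERR reporter, seeded at 2,000 per well, received pin-transferred compounds 6 h post-plating. Exposure lasted 18 h at 37 C. Signal: One-Glo luminescence.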

[7] = qHTS assay to identify small molecule agonists of the estrogen related receptor signaling pathway with the pleiotropic PPARgamma coactivator (PGC) from Tox21 10K library (AID 1224842; active means well fitted curve in the direction sought with a large enough effect in the repeat runs; an effect the other way counts as inactive or inconclusive; further: nearly all actives have a fitted effect of over 15% in size)
How it was run: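 PGC/ERR reporter cell line, 2,000 cells per well, incubated 6 h at 37 C before 23 nL compound in DMSO was added. After 18 h at 37 C, One-Glo luminescence read following 30 min at room temperature.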

[8] = molecular target: Thyrotropin receptor (Homo sapiens) (UniProt P16473); experiment: qHTS assay to identify small molecule agonists of the thyroid stimulating hormone receptor (TSHR) signaling pathway (AID 1224843); further: nearly all actives have a fitted effect of over 45% in size
How it was run: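 HEK293/TSHR, 800 cells/well; cpd 30 min RT; add cAMP-d2 + anti-cAMP-cryptate, 1 h RT; fluorescence read on plate reader. 15-pt titration, n=3.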

[9] = qHTS assay to identify small molecule agonists of the hypoxia (HIF-1) signaling pathway - cell viability counter screen (AID 1224844); further: nearly all actives have a fitted effect of over 50% in size
How it was run: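 Viability counter screen: HRE-bla ME-180 cells plated 5 hrs before compound addition, treated 17 hrs at 37C and 5% CO2, then CellTiter-Glo added after the FRET reporter read; luminescence after 30 min.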

[10] = qHTS assay to identify small molecule antagonists of the estrogen related receptor (ERR) signaling pathway from Tox21 library (AID 1224848; active means well fitted curve in the direction sought with a large enough effect in the repeat runs; an effect the other way counts as inactive or inconclusive; further: nearly all actives have a fitted effect of over 50% in size; further: potency means the concentration at half of the fitted maximal effect)
How it was run: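 Compounds dissolved in DMSO are pin-transferred onto ERR reporter cells (2,000 per well) that have settled for 6 h at 37 C. Plates then incubate 18 h at 37 C before ONE-Glo luciferase reagent and a luminescence read 30 min later.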

Thyrotropin receptor (Homo sapiens), sequence (P16473 whole entry, looked up): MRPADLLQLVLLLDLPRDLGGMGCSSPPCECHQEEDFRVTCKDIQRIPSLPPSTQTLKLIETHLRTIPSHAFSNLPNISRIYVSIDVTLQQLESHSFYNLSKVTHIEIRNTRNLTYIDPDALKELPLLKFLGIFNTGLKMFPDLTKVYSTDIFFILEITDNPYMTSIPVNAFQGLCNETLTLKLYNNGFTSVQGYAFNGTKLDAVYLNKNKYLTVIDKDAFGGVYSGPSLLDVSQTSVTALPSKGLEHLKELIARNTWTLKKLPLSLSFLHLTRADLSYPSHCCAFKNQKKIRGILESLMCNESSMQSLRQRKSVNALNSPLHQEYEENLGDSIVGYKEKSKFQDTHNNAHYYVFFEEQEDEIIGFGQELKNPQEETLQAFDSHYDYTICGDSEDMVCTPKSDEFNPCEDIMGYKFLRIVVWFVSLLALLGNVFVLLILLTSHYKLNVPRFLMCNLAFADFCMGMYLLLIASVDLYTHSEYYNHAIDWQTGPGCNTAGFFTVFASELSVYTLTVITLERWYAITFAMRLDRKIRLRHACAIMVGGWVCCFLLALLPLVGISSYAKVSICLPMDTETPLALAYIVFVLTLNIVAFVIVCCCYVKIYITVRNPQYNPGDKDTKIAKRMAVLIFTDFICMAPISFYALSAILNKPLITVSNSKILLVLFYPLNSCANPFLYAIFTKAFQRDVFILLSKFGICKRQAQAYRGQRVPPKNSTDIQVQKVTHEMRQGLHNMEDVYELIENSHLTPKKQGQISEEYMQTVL
Nuclear receptor subfamily 1 group I member 3 (Homo sapiens), sequence (Q14994 whole entry, looked up): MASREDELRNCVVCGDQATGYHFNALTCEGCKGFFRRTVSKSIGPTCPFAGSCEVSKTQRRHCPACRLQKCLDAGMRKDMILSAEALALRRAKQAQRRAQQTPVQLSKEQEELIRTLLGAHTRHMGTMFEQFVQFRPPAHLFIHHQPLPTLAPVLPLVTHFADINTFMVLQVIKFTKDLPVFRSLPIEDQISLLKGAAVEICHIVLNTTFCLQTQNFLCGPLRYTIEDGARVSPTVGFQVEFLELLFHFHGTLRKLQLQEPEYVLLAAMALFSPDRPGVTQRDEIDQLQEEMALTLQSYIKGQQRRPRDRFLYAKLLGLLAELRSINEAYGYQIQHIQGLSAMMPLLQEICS

SMILES | Potency [1] | outcome [2] | outcome [3] | outcome [4] | Potency [5] | Potency [6] | outcome [7] | outcome [8] | outcome [9] | Potency [10]
CN(C)CCCNCCC#N | inactive | inactive | inactive | inactive | inactive | – | – | – | – | –
CC1CCC(C(C)(C)S)C(=O)C1 (configuration not stated) | – | inactive | inactive | inactive | inactive | inactive | inactive | inactive | inactive | inactive
O=C(COCCOCCOCC(=O)Nc1c(I)cc(I)c(C(=O)O)c1I)Nc1c(I)cc(I)c(C(=O)O)c1I | – | inactive | inactive | inactive | inactive | inactive | inactive | inactive | inactive | inactive
O=C1c2ccccc2-c2ccccc21 | inactive | – | inactive | inactive | inactive | inactive | inactive | inactive | inactive | inactive
CCc1nccnc1C | – | inactive | inactive | inactive | inactive | inactive | inactive | inactive | inactive | inactive
O=S1(=O)CCCC1 | inactive | inactive | inactive | inactive | inactive | – | – | – | inactive | –
CCCCC(CC)COC(=O)c1ccccc1 (configuration not stated) | inactive | – | inactive | inactive | inactive | – | – | – | inactive | –
O=C(Oc1ccccc1C(=O)O)c1ccccc1O | – | inactive | inactive | inactive | inactive | inactive | inactive | inactive | inactive | inactive
C[Si]1(C)N[Si](C)(C)N[Si](C)(C)N1 | inactive | – | inactive | inactive | inactive | – | – | – | inactive | –
O=C(O)c1ccc(OCCN2CCCCC2)cc1 | – | inactive | inactive | inactive | inactive | inactive | inactive | inactive | inactive | inactive
CCCCCCCCOC(C)=O | – | inactive | inactive | inactive | inactive | inactive | inactive | inactive | inactive | inactive
C=CCOc1c(Br)cc(C(C)(C)c2cc(Br)c(OCC=C)c(Br)c2)cc1Br | – | inactive | inactive | inactive | inactive | 26.6 µM (active) | inactive | inactive | inactive | 29.9 µM (active)
c1ccccc1 | – | inactive | inactive | inactive | inactive | inactive | inactive | inactive | inactive | inactive
C=CCOCC(CO)(COCC=C)COCC=C | – | inactive | inactive | inactive | inactive | inactive | inactive | inactive | – | inactive
CCC(C)(CCC(C)C)C(=O)[O-].CCC(C)(CCC(C)C)C(=O)[O-].[Zn+2] (configuration not stated) | – | inactive | inactive | inactive | inactive | inactive | inactive | – | inactive | –
CCCCC(C)C(=O)O (configuration not stated) | – | inactive | inactive | inactive | inactive | inactive | inactive | inactive | – | inactive
CCCCCCCCC(=O)OCC | – | inactive | inactive | inactive | inactive | inactive | inactive | inactive | inactive | inactive
COc1ccc(NS(=O)(=O)c2ccc(N)cc2)nn1 | – | inactive | inactive | – | inactive | inactive | inactive | inactive | inactive | inactive
CN(C)CCOCCN(C)CCO | – | inactive | inactive | inactive | inactive | inactive | inactive | inactive | – | inactive
CC(C)(C)NCCO | – | inactive | inactive | inactive | inactive | inactive | inactive | – | – | inactive
NS(=O)(=O)c1ccccc1OC(F)(F)F | – | inactive | inactive | inactive | inactive | inactive | inactive | – | inactive | inactive
CC(=O)Nc1ncc([N+](=O)[O-])s1 | – | inactive | inactive | inactive | inactive | inactive | inactive | inactive | inactive | inactive
NC(=O)NNC(N)=O | – | inactive | inactive | inactive | inactive | inactive | inactive | inactive | inactive | inactive
Cc1cccc(Nc2ccncc2S(=O)(=O)NC(=O)NC(C)C)c1 | – | inactive | inactive | inactive | inactive | inactive | inactive | inactive | – | inactive
C=CCOc1c(Br)cc(Br)cc1Br | – | inactive | inactive | inactive | inactive | inactive | inactive | – | inactive | inactive
CC(C)COC(=O)/C=C/c1ccccc1 | – | inactive | inactive | inactive | – | inactive | inactive | – | inactive | inactive
OC[C@@H](O)[C@H](O)[C@@H](O)[C@@H](O)CO | – | inactive | inactive | inactive | inactive | inactive | inactive | inactive | inactive | inactive
C1CCN2C[C@@H]3C[C@@H](CN4CCCC[C@@H]34)[C@H]2C1 | – | inactive | inactive | – | inactive | inactive | inactive | – | inactive | inactive
